# Records with an inconclusive call do not appear. Active and inactive are the calls of the source. Calls follow the shape of the dose curve; as a rule, active = well fitted inhibition curve with a large enough effect; inconclusive = small, poorly fitted or top-dose-only effect, or effect the other way; inactive = flat fitted curve, though single readings scatter.
# Test: qHTS Assay Multiplex Screening to Identify Dual Action Probes in a Cell Model of Huntington: Cytoprotection (Protease relase)
# Conditions: PC12 HttQ103 cells, Cytotox-Glo protease release, 40 h; series mostly up to 46.1 µM
# In short: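 Inducible PC12 line expressing HTT exon 1 (Q103)-GFP, induced with 100 nM tebufenozide (final) and treated with compounds. Cytoprotection read as released protease activity by Cytotox-Glo luminescence.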
row,Structure (SMILES),Potency
1,C=C1CCC2[C@](C)(CO)[C@H](O)CC[C@@]2(C)[C@@H]1C/C=C1/C(=O)OC[C@H]1O (some centres not stated),inactive
2,Cn1nnnc1Sc1ncnc2scc(-c3ccccc3C(F)(F)F)c12,20 µM (active)
3,Cn1nnnc1Sc1ncnc2scc(-c3ccc(C(F)(F)F)cc3)c12,12.6 µM (active)
4,Fc1cccc(Cl)c1Cn1nnc2c(-n3ccnc3)ncnc21,inactive
5,Cn1nnnc1Sc1ncnc2scc(-c3ccc(C#N)cc3)c12,8.91 µM (active)
6,N#Cc1c(C(F)(F)F)cc(-c2cccc(Cl)c2)[nH]c1=O,2.51 µM (active)
7,Cc1ccccc1N=C(N)Nc1ccccc1C,inactive
8,CC(C(=O)O)c1ccc(CC2CCCC2=O)cc1 (configuration not stated),inactive
9,COc1ccc(NC(=O)c2sc(SC)nc2N)cc1,4.47 µM (active)
10,CC(=O)Oc1cccc(C(=O)O)c1OC(C)=O,inactive
11,C=C(C)C(=O)OCCCCCCOc1ccc(C(=O)O)cc1,2.24 µM (active)
12,Fc1ccc(N2CCN(c3ncnc4nc[nH]c34)CC2)cc1,4.47 µM (active)
13,Cn1nnnc1Sc1ncnc2scc(-c3ccccc3[N+](=O)[O-])c12,20 µM (active)
14,O=C(c1ccccc1)c1ccc2n1CCC2C(=O)O (configuration not stated),3.98 µM (active)
15,Cn1nnnc1Sc1ncnc2scc(-c3ccc(F)cc3)c12,15.8 µM (active)
16,Cn1nnnc1Sc1ncnc2scc(-c3ccccc3S(C)(=O)=O)c12,inactive
17,Cn1nnnc1Sc1ncnc2scc(-c3cccc(F)c3)c12,11.2 µM (active)
18,Cn1nnnc1Sc1ncnc2scc(-c3ccc(-c4ccccc4)cc3)c12,10 µM (active)
19,COC(=O)c1ccc(NC(=O)CN2C(=O)CSC2=O)cc1,inactive
20,Cn1nnnc1Sc1ncnc2scc(-c3cccc(C(F)(F)F)c3)c12,14.1 µM (active)
21,COc1ccc(C)cc1NC(=O)C(Sc1nnnn1C)c1ccccc1 (configuration not stated),inactive
22,CN1C(=O)C2(c3ccccc31)C1CCCC=C1C(C#N)=C(N)C2(C#N)C#N (configuration not stated),inactive

# From PubChem BioAssay AID2669 (National Center for Advancing Translational Sciences (NCATS), 2010)
